# From the OligoGym collection
# Legend:
# Experiment in all cases: pooled miR-30 sensor sort-seq; sequence = guide strand
# Conditions in all cases: shRNA
# SLC25A25 = target: SLC25A25
# SLC50A1 = target: SLC50A1
# SLC7A11 = target: SLC7A11
# SLCO4C1 = target: SLCO4C1
# SMYD3 = target: SMYD3
# SNX29 = target: SNX29
# SQRDL = target: SQRDL
# SRSF11 = target: SRSF11
# SSR4 = target: SSR4
# ST6GAL2 = target: ST6GAL2
# STK32B = target: STK32B
# SULT1A2 = target: SULT1A2
# STX17 = target: STX17
# STYK1 = target: STYK1
# STYX = target: STYX
# STX12 = target: STX12
# Also: reference of the scale not given here.
sequence,measurement,setting,value
TAAATGACAACTTCTAACGTCC,sensor-assay potency score (higher = more potent),SLC25A25,0.0926
TTCTTTTTGTCCAAACTCTTAA,sensor-assay potency score (higher = more potent),SLC25A25,-1.04
TTCCTGTCTTGCTCCTGGGGGT,sensor-assay potency score (higher = more potent),SLC50A1,-0.7
ATAATTATCAGAATTGCTGTGA,sensor-assay potency score (higher = more potent),SLC7A11,0.593
TTAATTAGCTGCATAACTCCAG,sensor-assay potency score (higher = more potent),SLC7A11,0.313
TAACTTTACAAGTAACACTTAT,sensor-assay potency score (higher = more potent),SLCO4C1,-0.974
TTAACTACAATACCTTGCGTGA,sensor-assay potency score (higher = more potent),SLCO4C1,-0.96
TAGCATATCAGCATCCTTGTCC,sensor-assay potency score (higher = more potent),SMYD3,0.139
TTCATCGTCTTTTATCCGGATG,sensor-assay potency score (higher = more potent),SNX29,-0.658
TTTCATATGAAATCACTTGGGT,sensor-assay potency score (higher = more potent),SQRDL,0.204
TAACAGGAGCTTTATAACCATT,sensor-assay potency score (higher = more potent),SRSF11,-1.45
TTAGGGACTGTGCTTCTCGTAC,sensor-assay potency score (higher = more potent),SRSF11,-0.978
TCGTCGAAGAATCTAACCTCAT,sensor-assay potency score (higher = more potent),SSR4,-1.5
TCTCAGTGGAAATGACAGCGTC,sensor-assay potency score (higher = more potent),SSR4,-0.63
TGCGTCGTAGTACAGCTCGTGG,sensor-assay potency score (higher = more potent),ST6GAL2,-0.842
AAAGTAGTCGTCATCCTCCGGG,sensor-assay potency score (higher = more potent),ST6GAL2,0.386
TAATGTGAACATGTCCGTGTTC,sensor-assay potency score (higher = more potent),STK32B,-0.137
TTATTCTGGAGCCTCTTGGTCA,sensor-assay potency score (higher = more potent),SULT1A2,-0.61
TTCTGCAGCATTTTGATCTTGA,sensor-assay potency score (higher = more potent),STX17,0.632
TTGAGGTCCAGAACGCTGCTGT,sensor-assay potency score (higher = more potent),STYK1,0.125
TTCATGATACTGTACATGGTAT,sensor-assay potency score (higher = more potent),STYK1,-0.548
TAAATATCTAAATAACTGCTGA,sensor-assay potency score (higher = more potent),STYX,-0.29
TGTAGTACAGGTAGCTTGCTTT,sensor-assay potency score (higher = more potent),STYX,-0.453
TATATCTGAGTCAAACTCTGAG,sensor-assay potency score (higher = more potent),STX17,0.23
TAGAAGAGGCTCTCCACTCTGA,sensor-assay potency score (higher = more potent),STYK1,0.202
TAAAATTTCCTGCATCTCTCGT,sensor-assay potency score (higher = more potent),STYX,-0.395
TTTTCTGATAGTAAGCAGCTCG,sensor-assay potency score (higher = more potent),STX12,0.207
TACTTCTCAATATTTATCTGGT,sensor-assay potency score (higher = more potent),STX17,0.329
TTTGTATCAATTTTCCACCTGT,sensor-assay potency score (higher = more potent),STX17,0.455
TTGTTCTCTGATAAAAAGCCAC,sensor-assay potency score (higher = more potent),STYK1,-1.1
TAGGGTAGGTCCACTCCTCGGC,sensor-assay potency score (higher = more potent),STYX,0.0939
TAGCTTGCTTGAGTCCTGCTTA,sensor-assay potency score (higher = more potent),STX12,-0.146
ATCCATAGTCATCACATCCCGC,sensor-assay potency score (higher = more potent),STYK1,-0.719
TTTAATGGCAGCTTCTAGGCGC,sensor-assay potency score (higher = more potent),STYK1,0.0946
TTCTGTAGTACAGGTAGCTTGC,sensor-assay potency score (higher = more potent),STYX,-0.197
TAGCAGATGAATATGGGCCTAA,sensor-assay potency score (higher = more potent),STYX,-0.352
TTGACATGGTCTGCAATGCTGT,sensor-assay potency score (higher = more potent),STX17,-0.961
TATGTCTTAGCTCAGGATGTGT,sensor-assay potency score (higher = more potent),STYK1,-0.84
TTGAGTTCTTTGTTCTCTGATA,sensor-assay potency score (higher = more potent),STYK1,-1.2
TAGTATGAAATGCTCCACCAAC,sensor-assay potency score (higher = more potent),STX17,-1.07
TAATACAAAATCTTCTTTCTTG,sensor-assay potency score (higher = more potent),STYX,0.259
TTCTTTAACAGGATCTATCATT,sensor-assay potency score (higher = more potent),STX17,-0.828
